Sm TGR block = blocks Schistosoma mansoni thioredoxin glutathione reductase; AID 485364; Potency, µM (series often up to 114 µM), most hits filed as inhibitors; purified TGR, DTNB reduction, TNB absorbance 405 nm; 3% of 360,000 active; Q962Y6; active = well fitted inhibition curve with a large enough effect; inconclusive = small, poorly fitted or top-dose-only effect; inactive = no such curve, though single readings can be large or run the other way; note: nearly all actives have a fitted effect of over 60% in size
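TGR 20 nM + NADPH 100 uM (dispensed conc.), cpd preinc 15 min RT; start with NADPH (500 uM addition) then DTNB (15 mM addition). Kinetic TNB absorbance, 405 nm filter. Four-parameter Hill fit across titration.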
SARS PLP yeast = inhibitors of SARS-CoV papain-like protease in yeast; S. cerevisiae expressing SARS-CoV PLpro, growth rescue; Potency, µM (top dose mostly 32.9 µM), hits mostly activators; 0.19% of 330,000 active; AID 485353; calls by dose curve; note: nearly all actives have a fitted effect of over 55% in size
Numbers stand for hits; – = inactive; ? = inconclusive; · = not tested or not shown. A selection: hits, their analogues and other compounds. The true share with any hit is near 3%.

SMILES | Sm TGR block | SARS PLP yeast
S=C(NCc1ccncc1)Nc1ccccc1 | – | –
COC(=O)[C@H](Cc1ccccc1)N(Cc1ccccc1)S(=O)(=O)N(Cc1ccccc1)[C@@H](Cc1ccccc1)C(=O)OC | · | –
O=C(C1=C[C@H](c2ccc(C(F)(F)F)cc2)C[C@H](OCc2ccc(CO)cc2)O1)N1CCCCCCC1 | – | –
CCOc1ccc(/C=C2/C(=O)NC(=O)N(CCc3ccc(F)cc3)C2=O)cc1 | ? | –
Cn1c(=O)c2c(-c3ccccc3)n3c(c2n(C)c1=O)C(c1ccccc1[N+](=O)[O-])Nc1ccccc1-3 (centres undefined) | – | ·
COc1ccc(-c2nc3scc(CCNS(=O)(=O)c4ccc(F)cc4C)n3n2)cc1 | – | ·
CCn1nc(C)c(CCN(C)C(=O)Nc2cc(Cl)ccc2C)c1C | – | ·
Cc1ccc(C(=O)c2oc3ccccc3c2NC(=O)COc2ccccc2Cl)cc1 | – | ·
COc1ccc(OC)c(NC(=O)N(C)CCc2c(C)nn(C)c2C)c1 | – | ·
CCN(C(=O)CSc1nnc(-c2cc(OC)c(OC)c(OC)c2)o1)c1ccccc1 | 20µM | ·
COc1cccc(-c2nc(CS(=O)(=O)CC(=O)NCCCOC(C)C)c(C)o2)c1 | ? | –
CN(C)CCn1nnnc1SCC1=C(C(=O)O)N2C(=O)[C@@H](NC(=O)Cc3csc(N)n3)[C@H]2SC1 | 32µM | ·
CCOc1ccc(CCNCc2c(C(=O)O)n(Cc3ccc(C)cc3)c3cc(OC)ccc23)cc1 | – | ·
COc1ccc(NC(=O)C(C)(C)Oc2ccc(Cl)cc2)cn1 | – | –
C=CCn1c(CCC(=O)O)ccc1-c1ccccc1 | 45µM | –
CCCc1nc2ccccc2n2c(-c3ccc(C)cc3)c3c(=O)n(C)c(=O)n(C)c3c12 | – | ·
COCCCN(C(=O)c1cc(Cl)nc2ccccc12)c1c(N)n(Cc2ccccc2)c(=O)[nH]c1=O | – | –
COc1ccc(OC)c(NC(=O)c2c(NCc3ccc(OC)c(OC)c3)sc3c2CCC3)c1 | – | ·
Cc1cccc(CSCCNC(=O)C2CCN(S(=O)(=O)Cc3ccccc3)CC2)c1 | – | ·
Cc1ccc(CS(=O)Cc2ccc(C(=O)NC3CCCC(C)C3C)o2)cc1 (centres undefined) | 35µM | –
CCOC(=O)CNC(=O)/C=C/c1ccc2c(c1)OCO2 | – | –
COC(=O)C1=C(C)N=c2s/c(=C3\C(=O)Nc4ccccc43)c(=O)n2C1c1ccccc1 (centres undefined) | 50µM | –
CCc1ccccc1N1C(=O)N(CC(=O)c2ccc(Cl)cc2)c2ccccc2S1(=O)=O | – | ·
CCOc1ccc(N2C(=O)c3[nH]nc(-c4ccc(OC)cc4)c3C2c2cccs2)cc1 (centres undefined) | – | ·
COc1ccc(-c2nc(CSCC(=O)NC3CCCC3)c(C)o2)cc1OC | ? | –
SMILES | Sm TGR block | SARS PLP yeast
CCCc1ccc(OC(C)C(=O)Nc2sc3c(c2C(=O)OC)CCCCC3)cc1 (centres undefined) | – | ·
O=C(O)CCCNC(=O)/C=C/c1ccco1 | 4.5µM | –
COc1ccc(CCNC(=O)CS(=O)Cc2nc(-c3ccc(C)cc3)oc2C)cc1OC (centres undefined) | ? | –
C#CCNC(=O)C1=C[C@H](C)[C@@H](CCCO)[C@H](OCC)O1 | – | –
COC(=O)c1ccc(C(=O)OC)c(NC(=O)c2c(-c3ccccc3)noc2C)c1 | – | ·
COc1cccc(NC2c3ccccc3C(=O)N2Cc2ccco2)c1 (centres undefined) | 40µM | –
O=C(CSc1nc2[nH]ncc2c(=O)n1-c1ccccc1Br)NCc1ccco1 | 22µM | –
O=C(Cn1c(=O)nc(-c2ccccc2)c2cc(Cl)ccc21)NCCc1ccccc1 | – | ·
CC(C)N(Cc1cc2ccccc2[nH]c1=O)C(=O)c1ccco1 | 28µM | –
CCOc1cc(/C=C\c2nc(O)c([N+](=O)[O-])c(=O)[nH]2)ccc1OC(C)C | – | –
Cc1ccc(N2CCN(S(=O)(=O)c3nnc(NC(=O)c4cccc(F)c4)s3)CC2)cc1 | – | ·
S=C(NCc1cccnc1)Nc1ccc(Cl)cc1 | 40µM | –
CC1CCC/C(=N\NS(=O)(=O)c2ccccc2)C1 (centres undefined) | ? | –
Cc1ccc(CN2CCN(Cc3ccncc3)CC2CCO)o1 (centres undefined) | 20µM | –
Cc1cccc(CS(=O)(=O)Cc2ccc(C(=O)NCc3ccccc3)o2)c1 | 44.7µM | –
CCN1CCOC(CC(=O)Nc2cccc([N+](=O)[O-])c2)C1=O (centres undefined) | 11µM | –
Cc1ccc(N2C(=O)NC(=O)C3(Cc4ccccc4N4CCN(c5ccccc5)CC43)C2=O)cc1 (centres undefined) | 18µM | –
Cc1cccc(CNc2ncnc3ccc(-c4ccc5c(ccn5C)c4)cc23)c1 | – | –
O=C(O)CCc1ccc(-c2ccccc2)n1CC(=O)Nc1ccccc1C(F)(F)F | 40µM | ·
CCN(CC)c1nn2c(=O)c(C(=O)NCc3ccc(N(C)C)cc3)cnc2s1 | – | ·
CCCc1nnc(NC(=O)Cc2coc3ccc(C)cc23)s1 | – | ·
O=C(Cn1cnc2onc(-c3ccc(F)cc3)c2c1=O)Nc1cccc(C(F)(F)F)c1 | – | ·
COc1ccc(NC(=O)CNS(=O)(=O)c2ccc(Cl)cc2)cc1 | – | –
Cc1cc2cc(CNC(=O)c3ccc(Br)o3)ccc2n1C | 14µM | –
CC(=O)OCC1=C(C(=O)O)N2C(=O)C(NC(=O)CCn3nc(C(F)(F)F)c(Br)c3C3CC3)C2SC1 (centres undefined) | 22µM | –
SMILES | Sm TGR block | SARS PLP yeast
O=C1C=C(O)c2c(O)cccc2C1=O | 50.1µM | –
Cc1cccc(N(CC(=O)Nc2ccccc2C(F)(F)F)S(=O)(=O)c2ccccc2)c1C | – | ·
COc1cc(Nc2nc3c(S(=O)(=O)c4cccc(Cl)c4)nnn3c3ccsc23)cc(OC)c1 | – | ·
CCC(=O)N1CCc2cc(S(=O)(=O)CCC(=O)N3CCN(c4cccc(C)c4C)CC3)ccc21 | – | ·
CC(C)CN1CCN(Cc2cn(C)c3ccccc23)CC1CCO (centres undefined) | 89µM | –
COc1ccc2c(CCN)c[nH]c2c1 | – | –
CCC(=O)N1CCc2cc(S(=O)(=O)NC(Cc3ccccc3)C(=O)NCc3ccc(F)cc3)ccc21 (centres undefined) | – | ·
COc1ccc(OC)c(NC(=O)c2c(NCc3sccc3C)sc3c2CCCCC3)c1 | 20µM | ·
Cc1ccc(NC(=O)CN2C(=O)C3(SCC(=O)N3c3cccc(Cl)c3)c3ccccc32)cc1C (centres undefined) | – | ·
COc1ccccc1CNC(=O)CCn1cnc2ccccc2c1=O | – | ·
CCc1cccc(NC(=O)c2cc3c(=O)oc4ccc(C)cc4c3s2)c1 | – | ·
Cc1oc2c(cc(NS(=O)(=O)c3ccc(Cl)cc3)c3ccccc32)c1C(=O)OCc1ccccc1 | – | ·
Fc1ccc(CSc2nncn3c2cc2occc23)c(Cl)c1 | – | ·
CCn1c(O)c(N=NC(=O)CNC(=O)/C=C/c2ccco2)c2ccccc21 | 35.5µM | –
Cc1ccc(S(=O)(=O)CCC(=O)N(CCCN2CCOCC2)c2nc3ccccc3s2)cc1 | 14µM | –
CCOCCCn1c(SCC(=O)Nc2ccccc2OC)nc2ccccc2c1=O | – | –
COc1ccc2c(CC#N)c[nH]c2c1 | 50.1µM | –
Cc1ccc(Nc2c(-c3ccc(N(C)C)cc3)nc3ccccn23)cc1 | – | ·
Cc1ccc2nc(N(CCN3CCOCC3)C(=O)CCS(=O)(=O)c3ccccc3)sc2c1 | – | –
Cc1c(NC(=O)CN(c2ccc(F)cc2)S(=O)(=O)c2ccccc2)c(=O)n(-c2ccccc2)n1C | 10µM | –
CC(=O)N1CCc2cc(Br)cc(S(=O)(=O)N3CCCCCC3)c21 | – | –

Assay outcomes from PubChem BioAssay.
